The record followed here is PubChem BioAssay.

Molecules are shown by their SMILES.

This assay concerns wheat germ agglutinin (Triticum aestivum), Alexa647-labelled. The assay is described as follows: Alexa647-WGA lectin binding to printed small molecules – biochemical, small-molecule microarray, 635/667 nm fluorescence, artefact control for SMM control-protein annotation, profiling panel (AID 1140).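 Also: score merges 667 nm feature emission with signal to noise over triplicate slides.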 To be noted: WGA-A647 binding, 635 nm fluorescence, higher = more signal.
As for `Cc1cc2c(c(=O)o1)[C@H](O)[C@H]1O[C@H]1C2=O`, the composite z-score was -0.137.
In the case of `COc1ccc(COC(=O)NN=C2C[C@@H](O)[C@@H](O)[C@@H]3[C@@H]4C(=O)N(c5ccc(F)cc5F)C(=O)[C@@H]4CC[C@@H]23)cc1`, the composite z-score came to 0.744.
With `CO[C@@H]1COC(=O)CCC[C@@H](C)[C@H](OC)COC(=O)CCC[C@H]1C`, the composite z-score was -0.261.
`O=C1C[C@@H](O)[C@@H](O)[C@@H]2[C@@H]3C(=O)N(Cc4ccc5c(c4)OCO5)C(=O)[C@@H]3CC[C@@H]12` yielded a composite z-score of -0.107.
Molecule `CC=CC1=C(CO)[C@H](O)[C@H]2O[C@H]2[C@H]1O` registered a composite z-score of -0.191.
Consider `CC(C)[C@H](NC(=O)OC(C)(C)C)[C@@H](O)CC(=O)OC(C)(C)C`, for which the composite z-score is -0.339.
In turn, `CO[C@H]1COC(=O)[C@@H]2CCCN2C(=O)CC=C[C@@H](C)[C@H](OC)COC(=O)CC=C[C@@H]1C` registered a composite z-score of -0.705.
Molecule `COC(=O)[C@H](C)NC(=O)CCC1CC(OC(=O)NCCc2ccc(F)cc2)CC2(CCCC(COC(=O)NCCc3ccc(Cl)cc3)O2)O1` (some centres undefined) came in with a composite z-score of 0.766.
`CC(C)=CCCC(C)=CCON=C1[C@H]2CCn3c(=O)n(C)c(=O)n3[C@H]2[C@H](O)[C@@H]2O[C@H]12` came in with a composite z-score of 0.115.
In turn, `O=C(NN=C1C[C@@H](O)[C@@H](O)[C@@H]2[C@@H]3C(=O)N(c4cccc(Oc5ccccc5)c4)C(=O)[C@@H]3CC[C@@H]12)OCc1ccccc1` showed a composite z-score of 0.764.
As for `CC(=O)OC[C@H]1O[C@H](C#CCCCc2ccccc2)C=C[C@@H]1OC(C)=O`, the composite z-score is 0.353.
To `CC(CCN1CCc2nc(-c3ccccc3)c(-c3ccccc3)cc2C1)=NO[C@H](C)c1cn([C@@H]2COC[C@H]2O)nn1` belongs 0.224; to `O[C@@H](Cc1ccccc1)[C@H]1C2C=CCCC(c3ccccc3)=C2CN1Cc1cccc(Cl)c1` (some centres undefined), 0.875; to `COc1ccc([Si](C)(C)[C@H]2[C@H](CCO)O[C@@]3(C(=O)N(Cc4cccc(NC(=O)[C@H](C)O)c4)c4ccccc43)[C@@H]2C)cc1`, 0.23.
`O=C1NC(=O)C2C1C=CC(C(O)Cc1ccccc1)N2Nc1ccccn1` (centres undefined) returned a composite z-score of 0.639.
Turning to `CC(CCC(=O)OC[C@H]1O[C@H](C#Cc2ccccc2)C=C[C@@H]1Oc1ccc(C)cc1)=NOC[C@@H](O)COCc1ccco1`, the composite z-score is -0.452.
`CC1CC/C=C\[C@H]2OC34C=CCN(Cn5nnc6ccccc65)C(=O)[C@H]3N(CCO)C(=O)[C@@H]4C2C(=O)O1` (some centres undefined): the composite z-score amounted to 1.24.
To `CCOC(=O)CCN1C(=O)[C@H]2[C@H]3[C@H](O)[C@H](O)CC(=NNC(=O)OCc4ccc(OC)cc4)[C@@H]3CC[C@H]2C1=O` belongs 0.985.
In the case of `CCN1C(=O)[C@H]2[C@H]3[C@H](O)[C@H](O)CC(=NOC(C)CN4CCCCc5nc(C)c(C)cc54)[C@@H]3CC[C@H]2C1=O` (some centres undefined), the composite z-score worked out at 0.0283.
`C#CCCCON=C1C[C@@H](O)[C@@H](O)[C@@H]2[C@@H]3C(=O)N(CCC(=O)OCC)C(=O)[C@@H]3CC[C@@H]12` showed a composite z-score of 0.662.
To `CCN1C(=O)[C@H]2[C@H]3[C@H](O)[C@H](O)CC(=NO[C@@H]4O[C@H](CO)[C@@H](O)[C@H](O)[C@H]4O)[C@@H]3CC[C@H]2C1=O` belongs 0.714.
Regarding `COCC1=C2[C@@H](CCc3ccccc3)OB(O)C[C@@H]2n2c(=O)n(-c3ccccc3)c(=O)n2C1`, the composite z-score was -0.228.
Molecule `CN1C(=O)C2C=CC(C(O)c3ccc(Br)cc3)N(N(c3ccccc3)c3ccccc3)C2C1=O` (centres undefined) had a composite z-score of 0.585.
Regarding `CC(CCN1CCCCc2nc(C)c(C)cc21)=NOC(C)CN1CCCCc2nc(C)c(C)cc21` (centres undefined), the composite z-score is 1.11.
